Bioassay records (PubChem)
An excerpt weighted towards active compounds, which were near 3.8% of everything screened.
ADAM17 inh = ADAM17 inhibition, QFRET primary screen; inhibition, % at 6.95 µM; P78536; 370,000 tested, 0.83% active; AID 720648; recombinant ADAM17, EDANS/DABCYL FRET peptide cleavage;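 active = inhibition above the mean of compounds lying between control limits plus 3 SD, set per campaign, cut at about 8.5% in these data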;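 note: 0% = DMSO-only wells as the low control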
FGF22 binding = binders of recombinant human FGF22 by thermal shift. activity (Tm shift, normalised), % at 9.99 µM. SYPRO orange fluorescence; percent of sucrose octasulfate shift, DMSO zero. Q9HCT0. 340,000 tested, 1.5% active. AID 651658;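 active = mean Tm shift, scaled 0 neutral to 100 positive control, at about 1.3% or above, every replicate too, limit read from the data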
rRNA inh HTS = selective bacterial rRNA inhibition in E. coli. E. coli WT GFP vs humanized-ribosome RFP mutants, fluorescence, 24 h; hits give low values; DMSO median 0, no signal -100. GFP signal change (wild-type ribosome), % (concentration not given with the values). 350,000 tested, 1.6% active. AID 720706;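 active = significant combined selectivity score with lowered wild-type GFP, culture density cut under 30%, mutant RFP and density less affected; inactive = any of these conditions unmet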
KLK7 zymogen act = proKLK7 (human) activation, primary screen | P49862 | purified proKLK7, EDANS-DABCYL substrate fluorescence; 100% is mature enzyme control, 0% vehicle | activation, % at 7 µM | 370,000 tested, 0.9% active;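 active = activation above the mean of all tested compounds plus 3 SD, computed per campaign excluding outliers beyond control limits, cut at about 13% in these data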
ADAM10 inh = inhibitors of human ADAM10; O14672; recombinant ADAM10, EDANS/DABCYL FRET peptide cleavage, 3 h; inhibition, % at 7 µM; 370,000 tested, 0.62% active;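 active = inhibition above a per-campaign cutoff equal to the mean of compounds falling between control-based bounds plus 3 SD, cut at about 20% in these data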;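 note: 0% = DMSO wells while the 100% control is not disclosed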
Target sequence (O14672 214-748 limits assumed): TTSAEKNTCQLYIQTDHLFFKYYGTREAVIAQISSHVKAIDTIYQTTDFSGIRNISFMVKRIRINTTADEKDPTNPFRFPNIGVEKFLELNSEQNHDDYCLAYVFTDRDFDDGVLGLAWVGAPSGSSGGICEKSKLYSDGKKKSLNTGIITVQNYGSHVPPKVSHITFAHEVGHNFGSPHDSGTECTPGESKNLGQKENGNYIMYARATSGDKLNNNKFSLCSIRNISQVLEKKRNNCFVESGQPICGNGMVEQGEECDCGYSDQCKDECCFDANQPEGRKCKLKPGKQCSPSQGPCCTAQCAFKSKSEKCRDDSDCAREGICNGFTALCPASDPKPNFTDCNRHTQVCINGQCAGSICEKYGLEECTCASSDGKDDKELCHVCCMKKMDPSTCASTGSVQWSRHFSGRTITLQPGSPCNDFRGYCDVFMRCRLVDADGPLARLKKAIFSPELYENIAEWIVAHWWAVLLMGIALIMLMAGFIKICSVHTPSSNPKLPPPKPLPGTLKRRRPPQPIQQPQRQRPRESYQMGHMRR
ADAM10 ctr = inhibits human ADAM10 in ADAM17 exosite counter-screen; 2,900 tested, 47% active; AID 743256; inhibition, % at 6.95 µM; shares compounds with ADAM17 inh; recombinant ADAM10, EDANS/DABCYL FRET peptide cleavage, 3 h;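 active = mean inhibition over the triplicate runs exceeds the activity threshold set in the earlier primary screen, cut at about 20% in these data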;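 note: 0% = DMSO wells and 100% = marimastat wells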
ADAM17 confirm = confirmation of inhibitors of human ADAM17; AID 743257; shares compounds with ADAM17 inh; 2,900 tested, 65% active; recombinant ADAM17, EDANS/DABCYL QFRET peptide cleavage; inhibition, % at 6.95 µM;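 active = mean inhibition across replicates above the hit cutoff set in the primary screen, cut at about 8.5% in these data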;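 note: 0% = DMSO wells and 100% = marimastat wells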
* marks the source's active call; other numbers are inactive results.

For O=C(C1CC1)N1CC2(C1)[C@@H](c1ccccc1)[C@@H](CO)N2Cc1ccc(Cl)cc1 the results were FGF22 binding 0 and rRNA inh HTS -14.
Screening Oc1ccc(C[C@H]2CNC(=S)N2CC2CCCN2C[C@H](Cc2ccccc2)N2C[C@H](Cc3ccc(O)cc3)N(CCc3ccccc3)C2=S)cc1 (some centres undefined) returned ADAM17 inh 10*, FGF22 binding 0, rRNA inh HTS 20, KLK7 zymogen act 0, ADAM10 inh 19, ADAM10 ctr 44* and ADAM17 confirm 22*.
`CCNC(=O)O/N=C(\C)c1sc(-c2ccc(Cl)cc2)nc1C` gave ADAM17 inh 9.8*, KLK7 zymogen act 0, ADAM10 inh 12, ADAM10 ctr 7 and ADAM17 confirm 8.
`CCc1ccc(CCNC(=O)OCCCN2CCC3(CCC(c4ccccc4)CC3)C2=O)cc1` (centres undefined) gave ADAM17 inh 9.4*, KLK7 zymogen act 1, ADAM10 inh 12, ADAM10 ctr 36* and ADAM17 confirm 15*.
Screening O=C(NCC[C@H]1CC[C@@H](NC(=O)c2cccnc2)[C@H](CO)O1)Nc1ccc(Cl)cc1 returned FGF22 binding 0 and rRNA inh HTS 0.
Screening CCC(=O)N1[C@@H]2Cn3c(ccc(/C=C/c4ccccc4)c3=O)[C@H]1[C@@H](C(=O)N(C)C)[C@@H]2CO returned FGF22 binding 0 and rRNA inh HTS 3.
`CCCC#Cc1ccc2c(c1)O[C@H](CN(C)S(=O)(=O)c1cccc(OC)c1)[C@H](C)CN([C@H](C)CO)S2(=O)=O` gave ADAM17 inh 9.6*, FGF22 binding 1, rRNA inh HTS 7, KLK7 zymogen act 1, ADAM10 inh 12, ADAM10 ctr 25* and ADAM17 confirm 13*.
For CC(C)C[C@H]1CN([C@@H](Cc2ccc(O)cc2)CN2CCC[C@@H]2CN2C(=S)NC[C@@H]2Cc2ccccc2)C(=S)N1CCc1ccccc1 the results were ADAM17 inh 8.9*, FGF22 binding 0, rRNA inh HTS 8, KLK7 zymogen act 0, ADAM10 inh 13, ADAM10 ctr 34* and ADAM17 confirm 20*.
`Nc1nc2ccccc2n1S(=O)(=O)c1ccccc1` gave ADAM17 inh 9.0*, FGF22 binding 0, rRNA inh HTS 4, KLK7 zymogen act 0, ADAM10 inh -1, ADAM10 ctr 5 and ADAM17 confirm 4.
Screening O=C(CN1C(=O)NC2(CCCCC2)C1=O)Nc1ccc2c(c1)OCCCO2 returned ADAM17 inh 11*, FGF22 binding 0, rRNA inh HTS 3, KLK7 zymogen act 0, ADAM10 inh 1, ADAM10 ctr 4 and ADAM17 confirm 2.
CC(=O)N(C)C[C@H]1Oc2ccc(N(S(C)(=O)=O)S(C)(=O)=O)cc2C(=O)N(C)C[C@@H]1C was read as rRNA inh HTS 4.
COc1ccc(NC(=O)N(C)C[C@H]2OCCCC[C@H](C)Oc3ccc(NC(=O)Nc4cccc5ccccc45)cc3C(=O)N([C@H](C)CO)C[C@H]2C)cc1 was read as FGF22 binding 0 and rRNA inh HTS -6.
For CCC(C)Sc1ccc([C@@H]2[C@@H]3C(=O)N(CC)C(=O)[C@@H]3[C@]3(C(=O)OC)CCCCN23)cc1OC (some centres undefined) the results were ADAM17 inh 9.2*, FGF22 binding 0, rRNA inh HTS 8, KLK7 zymogen act 3, ADAM10 inh 13, ADAM10 ctr -3 and ADAM17 confirm 7.
`COc1cc2cnncc2cc1OC` gave ADAM17 inh -3, KLK7 zymogen act 0 and ADAM10 inh -9.
COc1ccc(NC(=O)Nc2ccc3c(c2)C(=O)N([C@@H](C)CO)C[C@H](C)[C@@H](CN(C)C(=O)Nc2c(C)noc2C)OCCCC[C@H](C)O3)cc1 was read as FGF22 binding 0 and rRNA inh HTS -2.
CCCC(=O)Nc1ccc2c(c1)C(=O)N(C)C[C@@H](OC)[C@H](C)CN(C(=O)c1ccccc1F)[C@H](C)CO2 was read as FGF22 binding 0 and rRNA inh HTS 1.
`CCCCN1C(=O)/C(=C/C=C2\SCCN2C)SC1=S` gave ADAM17 inh 12*, FGF22 binding 0, rRNA inh HTS -30, KLK7 zymogen act 0, ADAM10 inh 15, ADAM10 ctr 25* and ADAM17 confirm 16*.
COc1ccc(Nc2nc(N)nc(CSC(=S)N3CCCCC3)n2)cc1 was read as ADAM17 inh -3, rRNA inh HTS -32, KLK7 zymogen act 0 and ADAM10 inh 0.
C[C@H](CO)N1C[C@H](C)[C@@H](CN(C)C(=O)NC2CCCCC2)OCCCC[C@H](C)Oc2ccc(NS(C)(=O)=O)cc2C1=O was read as FGF22 binding 0 and rRNA inh HTS 0.
CCOc1cccc(-c2c(C(=O)N/N=C/c3ccc(C)s3)nnn2-c2nonc2N)c1 was read as ADAM17 inh 9.7*, FGF22 binding 0, rRNA inh HTS 1, KLK7 zymogen act 1, ADAM10 inh 13, ADAM10 ctr -20 and ADAM17 confirm 3.
Cc1ccccc1C1c2[nH]c3ccccc3c2C[C@H]2C(=O)N(C3CCN(Cc4ccccc4)CC3)CC(=O)N12 (some centres undefined) was read as ADAM17 inh 8.7*, FGF22 binding 0, rRNA inh HTS -1, KLK7 zymogen act 2, ADAM10 inh 18, ADAM10 ctr 26* and ADAM17 confirm 14*.
C[C@@H]1CCCCO[C@@H](CN(C)S(C)(=O)=O)[C@H](C)CN([C@@H](C)CO)C(=O)c2cc(NC(=O)c3ccccc3)ccc2O1 was read as FGF22 binding 0 and rRNA inh HTS -2.
For O=S(=O)(c1ccccc1)N1C[C@@H]2N[C@H](C1)C2c1ccc(/C=C/c2ccccc2)cc1 (some centres undefined) the results were rRNA inh HTS -57.
For Cc1ccc(N2CCN(C(=O)C3CCC(=O)N(Cc4ccc(Cl)cc4)C3)CC2)c(C)c1 (centres undefined) the results were ADAM17 inh 8.8*, FGF22 binding 0, rRNA inh HTS -51, KLK7 zymogen act 1, ADAM10 inh 2, ADAM10 ctr 9 and ADAM17 confirm 5.
